Assay outcomes: PubChem BioAssay, National Center for Advancing Translational Sciences (NCATS)
IL1B secr inh: blocks inflammasome-driven IL-1 beta release | activity change, % at 57.5 µM | THP-1 LPS/ATP IL-1B secretion, AlphaLISA, 16 h; stronger effect = lower value | 360,000 tested, 4.7% active; in the data active means activity change below about -50%; inconclusive means mostly about -30% to -49%; further: on the % scale 0 is the no-effect control and ±100 the full control effect
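THP-1 cells pretreated 1 hr with compounds (up to 57.5 uM final), then stimulated with LPS (250 ng/mL final) plus ATP (1.25 mM final); secreted IL-1B measured by AlphaLISA after 16 hr, decreased signal indicating inhibition.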
Giardia kill: kills Giardia lamblia. Giardia lamblia trophozoite viability. activity change, % at 7.66 µM, hits read low. 340,000 tested, 0.15% active. AID 540267; in the data active means activity change below about -80%; inconclusive means between about -30% and that limit;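 further: parasites exposed to compound for two days anaerobically before the ATP read; on the % scale 0 is the no-effect control and ±100 the full control effect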
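Anaerobic 48 hrs incubation at 37 deg C of 100 trophozoites/well with test compounds; ATPLite 1-Step luminescence, 15-30 min RT, reports cellular ATP as viability.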
HT1080 IDH1KD tx: toxicity to HT-1080 IDH1 knockdown cells (counter line). HT-1080 IDH1 knockdown viability, ATP luminescence, 48 h. Potency, µM (titrated, usually from 46.1 µM), without a hit: top-dose activity, negative = toxicity, most hits filed as cytotoxic. 360,000 tested, 2% active;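 further: potency means the concentration at half of the fitted maximal effect; 0% = DMSO wells and -100% = cell-free medium wells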
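Assay cells: HT-1080 with IDH1 knockdown, 750 per well, RPMI/5% FBS. Exposure: 48 h at 37 °C following 2 h pre-incubation. Read: CellTiter-Glo luminescence; fitted concentration-response, curve class assigned.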
HT1080-NT tox: kills 2HG-producing HT-1080-NT fibrosarcoma cells | HT-1080-NT fibrosarcoma viability, CellTiter-Glo ATP luminescence, 48 h | Potency, µM (titrated, usually from 46.1 µM), for the others: top-dose activity, negative = less viability, actives largely listed as cytotoxic | 360,000 tested, 1.6% active;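 further: NT is the 2HG producing partner of a matched IDH1 knockdown line; potency means the concentration at half of the fitted maximal effect; 0% = DMSO-treated cells and -100% = media-only wells without cells; nearly all actives have a fitted effect of over 55% in size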
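HT-1080-NT fibrosarcoma cells (2HG-overproducing), 750 cells/well in RPMI with 5% FBS, dosed after 2 h and incubated 48 h at 37C. CellTiter-Glo luminescence normalized to DMSO and no-cell wells; concentration-response curves fitted and classed.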
TGFb SMAD3 inh: TGF-b pathway inhibition; HepG2 CAGA-GFP TGF-b/SMAD3 reporter, GFP fluorescence, 18 h; TGF-beta stimulated, 500 pg/mL final; Potency, µM (highest dose often 46.1 µM), without a hit: at the highest dose activity, negative = inhibition, usual class: inhibitors; 410,000 tested, 1.2% active; AID 588855; further: potency means the concentration at half of the fitted maximal effect; on the % scale 0 is the no-effect control and ±100 the full control effect; nearly all actives have a fitted effect of over 65% in size
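Using HEPG2 CAGA-GFP reporter cells at 1000 cells/well, we pinned test compounds, stimulated with recombinant TGF-beta (500 pg/mL final) and measured total well GFP after 18 h.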
HepG2 viability: HepG2 cytotoxicity, counter-screen for TGF-b inhibitors. Potency, µM (titrated, usually from 46.1 µM), for inactives: top-dose activity change, negative = cytotoxicity, actives largely listed as cytotoxic. HepG2 CAGA-GFP viability, ATP luminescence, 18 h. 410,000 tested, 0.76% active; further: potency means the concentration at half of the fitted maximal effect
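HepG2 CAGA-GFP cells (1000/well, DMEM with 1% FBS) received compound, then TGF-beta at 500 pg/mL final, and were incubated 18 hours at 37 degrees C. Viability was read by CellTiter-Glo luminescence. Media-only wells were set as complete cell-killing and DMSO as no toxicity.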
Numbers without * were called inactive; i = inactive; ? = inconclusive; nt = not tested or not shown. Compounds with a hit are over-represented: about 6.5% of the library has one in this group of screens. Unless noted, the call rests on the fitted dose curve; in most records, active means well fitted curve in the direction sought with a large enough effect; inconclusive means small, poorly fitted or top-dose-only effect, or another doubt; inactive means no such curve, though single readings can be large; an effect the other way counts as inactive or inconclusive.

SMILES	IL1B secr inh	Giardia kill	HT1080 IDH1KD tx	HT1080-NT tox	TGFb SMAD3 inh	HepG2 viability
CCCC(=O)N1CCN(c2ccc(NC(=S)NC(=O)c3cccc(C)c3)cc2)CC1	-65*	27	-1%	-3%	0%	9%
CCn1c(SCC(=O)N2CCCC(C)C2)nc2c1c(=O)n(C)c(=O)n2C (stereo not given)	50	-4	2%	7%	-3%	-109%
O=C(NCCOc1nc(N2CCCCC2)nc(N2CCCCC2)n1)Nc1ccccc1	-63*	-5	-10%	2%	-5%	-17%
O=C(Nc1ccc2c(c1)OCCO2)C(c1ccc(C(F)(F)F)cc1)n1c(=O)c(-c2cc3ccccc3[nH]2)nc2ccccc21 (stereo not given)	-8	nt	16µM*	?	nt	nt
O=C(c1cc2sccc2n1Cc1ccccc1)N1CCN(c2nc3ccccc3s2)CC1	-3	8	8.2µM*	-5%	2%	3%
CC(C)c1ccc(C(O)P(=O)(OC2CCCCC2)OC2CCCCC2)cc1 (stereo not given)	-92*	-10	?	?	?	-133%
O=C(COc1ccc(Cl)cc1)c1ccc(O)cc1O	-67*	-12	-15%	-14%	-16%	-34%
CC(=O)N1CCC2(CC1)CC(=O)c1cc(Cl)ccc1O2	16	-7	8%	4%	-18%	-19%
O=C(c1cccs1)N1CCN(Cc2cccc([N+](=O)[O-])c2)CC1	-53*	-13	27%	23%	19%	28%
Cc1c(Br)c([N+](=O)[O-])nn1CC(=O)Nc1ccc(C(C)C)cc1	7	8	23µM*	-28%	?	-27%
O=C(CCCSc1nnc(SCCCC(=O)c2ccc(F)cc2)s1)c1ccc(F)cc1	-81*	-11	-9%	-13%	-36%	6%
CCN(C(=O)C1CCCN(c2ncnc3onc(-c4ccc(F)cc4)c23)C1)c1ccccc1 (stereo not given)	nt	-2	nt	nt	3%	7%
Cc1ccc(/C=C2/SC(=S)N(CCCC(=O)Nc3ccc(O)cc3)C2=O)cc1	-62*	-4	21µM*	16µM*	?	-52%
O=C(c1ccc2c3c(cccc13)CC2)C1CCCN(C(=O)c2cccnc2)C1 (stereo not given)	1	-23	-8%	-1%	?	-67%
CN1/C(=C/C(=O)c2nc(S(C)(=O)=O)ncc2Cl)C(C)(C)c2ccccc21	-100*	3	4.6µM*	?	?	-122%
CCCCCCCCn1ccc(=N)cc1	-10	-12	-22%	?	-24%	-32%
Cc1cc(C)nc(SCc2nnc(SCC(=O)Nc3ccc(C)c(C)c3)o2)n1	0	21	7%	8%	-7%	-4%
Cc1ccc(NC2=C/C(=N/S(=O)(=O)c3cccs3)c3ccccc3C2=O)cc1C	0	-9	0%	-1%	-16%	-15%
O=C(C[N+]12CCCc3cccc(c31)CCC2)c1ccccc1	nt	nt	nt	nt	?	-35%
COc1ccc(NC(=O)C(Cc2ccccc2)n2cccc2)cc1 (stereo not given)	-73*	4	-9%	-17%	?	-46%
CCN(CC)S(=O)(=O)c1ccc(NC(=O)c2ccc(Sc3nncn3C)c([N+](=O)[O-])c2)cc1	-91*	-15	2%	-1%	-19%	-21%
CSc1nc(N)nc(SCC(=O)Nc2cccc(F)c2)c1C#N	-13	7	-21%	-3%	?	-30%
Cc1c(OC(C)C(=O)NCC(O)c2ccccc2)ccc2c3c(c(=O)oc12)CCCC3 (stereo not given)	-28	5	-6%	-14%	-10%	0.11µM*
O=C(Nc1ccc(F)cc1)N1CCC(c2nc3c(nnn3Cc3ccccc3Cl)c(=O)[nH]2)CC1	-74*	-4	-30%	-28%	3%	-23%
CCC(C)Sc1ccc([C@H]2N[C@@](C)(C(=O)OC)[C@H]3C(=O)N(CC)C(=O)[C@@H]23)cc1 (stereo not given in full)	18	-11	12%	5%	?	1%
SMILES	IL1B secr inh	Giardia kill	HT1080 IDH1KD tx	HT1080-NT tox	TGFb SMAD3 inh	HepG2 viability
CCc1ccc(C(=O)COC(=O)C2=NN(c3ccccc3)C(=O)CC2)cc1	41	21	14%	0%	-15%	4%
Cn1c(=S)c2[nH]c(SCC3CCCO3)nc2n(C)c1=O (stereo not given)	-88*	-2	-8%	0%	?	11µM*
O=C(Nc1ccc(Cl)c(Cl)c1)c1cccc(S(=O)(=O)NCc2cccnc2)c1	-82*	-7	23µM*	7.3µM*	?	-23%
C[C@H]1CN([C@@H](C)CO)C(=O)c2cccc(NC(=O)Nc3ccc(C(F)(F)F)cc3)c2O[C@@H]1CN(C)Cc1ccc(Cl)c(Cl)c1	0	10	?	?	?	13µM*
Cc1cccc(NC(=O)CN2CCCCCC2)c1	17	10	16%	18%	7%	-3%
CN(CC(=O)Nc1ccccc1Br)C(=O)c1cccc(S(=O)(=O)N2CCc3ccccc32)c1	-19	0	-19%	-5%	-13%	-10%
N#C/C(=C\c1ccncc1)c1ccccn1	-100*	7	?	?	-1%	-14%
CCCCCCSc1ccc(-c2nc3cnccn3c2NCCCC)cc1	0	9	1%	4%	?	-97%
CCOc1cc(C(=O)Nc2ccc(S(=O)(=O)NC3=NCCCCC3)cc2)cc(Br)c1OC	-58*	4	21µM*	?	3%	-17%
Nc1ccccc1Nc1cc(-c2ccccc2)[nH]n1	-94*	-9	?	?	?	23%
COCCn1c(SCC(=O)Nc2cccc(S(N)(=O)=O)c2)nc2cc(Cl)ccc2c1=O	-68*	-3	-23%	-9%	3%	11%
CCc1cccc(NC(=O)c2ccc(Br)o2)c1	?	7	-1%	12%	3%	-16%
O=C(NCC1CCCO1)c1cc(-c2ccc(Cl)cc2Cl)on1 (stereo not given)	-21	-14	2%	7%	10%	-17%
O=C1CCc2cc(S(=O)(=O)NC(C(=O)Nc3ccc(F)cc3)c3ccccc3)ccc2N1 (stereo not given)	nt	nt	nt	nt	?	-48%
COCCNC(=S)N/N=C/c1ccccc1C(=O)O	12	5	1%	17%	-3%	-18%
Cc1ccc(S(=O)(=O)N2[C@@H](c3ccc(Cl)c(Cl)c3)C(C(=O)O)=C[C@H]2C(C)(C)C)cc1	-9	11	-12%	-5%	?	-30%
CC(C)N(C(=O)[C@H]1CC(CC(=O)NCc2cccc(C(F)(F)F)c2)C(=O)N2CCc3c([nH]c4ccccc34)[C@]12C)C(C)C (stereo not given in full)	?	-6	2%	1%	13µM*	-92%
